# Screening results as filed in PubChem BioAssay.
# p-CIP stab down: p/CIP protein destabilization; F442A p/CIP-EGFP cells, EGFP fluorescence, 16 h; actives 0.01% (n = 290,000); decrease of EGFP signal, % at 10 µM;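 active means EGFP signal decrease of at least 30% at 10 µM or well 3 SD below plate mean, unless failing retest; inactive means the rest, including hits failing retest or dose response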
# H9c2 protect: protects H9c2 cardiomyocytes from peroxide injury; H2O2 injury protection, ATPLite, 2 h; protection from H2O2 cell death, % at 20 µM; actives 0.63% (n = 360,000); AID 588492;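 active means compounds giving at least 50% protection of heart cells from peroxide-induced death in the single-dose screen, raw or plate-pattern-corrected value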;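 further: 0% = DMSO wells with peroxide and 100% = DMSO wells without peroxide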
# MIN6 prolif-1: induces beta-cell replication in MIN6 cells. MIN6 cells proliferation, ATPlite luminescence, 48 h; cells starved in 0.2% serum; 100% = growth in 10% serum. actives 0.29% (n = 330,000). proliferation, % at 10 µM;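 active means compounds whose signal lies at least 3.5 SD above the mean of all wells on their plate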;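 further: 0% = DMSO-treated cells in low-serum medium and 100% = 10% serum control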
# Yeast superoxide: lowers age-related superoxide in aged yeast cells; S. cerevisiae aged cells, superoxide DHE fluorescence; active compounds read low; superoxide response (% of plate mean), % at 10 µM; actives 0.18% (n = 330,000); AID 2690;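 active means superoxide response under a set limit, about three screen SD below normal, cut at about 65% in these data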;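 further: yeast aged for seven days with compound at 30 °C before DHE staining; 100% = average MFI of all compound-treated wells on the plate with controls excluded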
# V-ATPase pH: alters yeast V-ATPase proton transport; AID 504577; actives 0.37% (n = 350,000); S. cerevisiae, pHLuorin cytosolic pH fluorescence; response, % at 10 µM; in the data active means response mostly above about 7.3%, no sharp cut-off; inactive means mostly below about 5.4%; further: actives read high
# HSV replic up: increases HSV replication in cells; HSV replication augmentation in cells, fold increase; maximum fold increase; actives 0.005% (n = 220,000); AID 1956; in the data active means maximum fold increase above about 1.5; tested in PC3 cells
# MIN6 prolif-2: confirmation of inducers of beta-cell replication in MIN6 cells; shares compounds with MIN6 prolif-1; 920 tested, under 10 active; proliferation increase, % at 50 µM; MIN6 beta-cell proliferation, ATPlite luminescence, 48 h; cells kept in 0.2% serum; scaled between 0.2% and 10% serum;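 active means proliferation increase above 40% at any of the four tested concentrations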
# * marks the source's active call; other numbers are inactive results; i = inactive; nt = no result shown. An excerpt weighted towards active compounds, which were near 1.4% of everything screened.
SMILES,p-CIP stab down,H9c2 protect,MIN6 prolif-1,Yeast superoxide,V-ATPase pH,HSV replic up,others
O=[N+]([O-])c1ccc(N2CCOCC2)cc1SCc1ccco1,-3,10,0.0*,94,1,i,MIN6 prolif-2=2
O=C(O)C1CCCCC1C(=O)NCCCc1ccccc1 (configuration not stated),-16,3,9.0*,97,1,i,MIN6 prolif-2=-3
CCOC(=O)/C(C#N)=C1/C=C(C)c2ccccc2N1,10,10,7.1*,110,1,i,MIN6 prolif-2=-1
O=C(NCc1ccccn1)C1CCCN(S(=O)(=O)c2ccc(Br)cc2)C1 (configuration not stated),-13,-2,5.8*,94,0,i,MIN6 prolif-2=0
CCOC(=O)C1=C(C)OC(N)=C(C#N)C1c1cc2c(cc1[N+](=O)[O-])OCO2 (configuration not stated),-1,-2,-3,151,1,i,
O=C1CCCN1c1ccc(Br)cc1,-3,-7,7.2*,85,1,i,MIN6 prolif-2=-2
CC(C)c1ccc(NC(=O)CSc2nnc(-c3ccccn3)n2C)cc1,-3,-1,-3,95,5,nt,
CCOc1ncccc1C(=O)OC(C)C(=O)Nc1ccc(N2CCOCC2)cc1 (configuration not stated),nt,4,10*,103,0,nt,MIN6 prolif-2=4
COc1ccccc1NC(=O)C(C)OC(=O)C1CCN(S(=O)(=O)c2ccc(C)c(C)c2)CC1 (configuration not stated),nt,-2,16*,86,-1,nt,MIN6 prolif-2=-5
COc1ccccc1CNC(=O)c1ccc2nc(N3CCOCC3)sc2c1,-8,-3,3,110,-1,nt,
Nc1cc(=O)[nH]c(SCC(=O)Nc2cc(S(=O)(=O)N3CCCCC3)ccc2Cl)n1,nt,-11,-1,100,-1,nt,
CCc1ccc(NC(=O)C2=CC=CN3CCS(=O)(=O)N=C23)cc1,nt,1,11*,97,-2,nt,MIN6 prolif-2=-4
CC(C)CNC(=O)COC(=O)c1ccccc1SCC(=O)NCC(C)C,8,0,7.8*,111,-2,i,MIN6 prolif-2=2
COc1ccccc1C(=O)NC(=O)COC(=O)CCS(=O)(=O)c1ccc(C)cc1,nt,4,-1,99,0,nt,
CC(OC(=O)Cc1c[nH]c2ccccc12)C(=O)Nc1ccccc1[N+](=O)[O-] (configuration not stated),nt,-1,3,115,3,nt,
COc1ccc(-c2nc(-c3ccc(Br)o3)no2)cc1OC,2,-2,-2,95,nt,i,
N#Cc1cccc2c1-c1ccccc1/C2=N/NC(N)=S,4,16,-3,96,-2,nt,
CN(C)c1nc(N(C)C)nc(N(C#N)CCOc2ccccc2)n1,-10,-19,9.9*,104,1,i,MIN6 prolif-2=-6
Cc1ccc(N(C(=O)c2snc(C(N)=O)c2N)C(C(=O)NCC2CCCO2)c2ccc(C)o2)c(C)c1 (configuration not stated),-13,0,17*,122,-6,nt,MIN6 prolif-2=-6
COCCc1ncc(CN2CCCCC2C(=O)Nc2ccc(Oc3ccccc3)nc2)cn1 (configuration not stated),-20,10,10*,102,-2,nt,MIN6 prolif-2=-2
CCOc1nc(Nc2ccccc2F)nc(OCC)n1,-4,-5,5.0*,114,0,nt,MIN6 prolif-2=-2
O=C(NCC1CCCO1)c1ccccc1OCc1ccc(Cl)cc1 (configuration not stated),nt,-2,15*,96,4,nt,MIN6 prolif-2=-4
S=c1[nH]nc(COc2ccccc2)n1/N=C/C(Cl)=C/c1ccccc1,-9,-17,-6,111,0,i,
C=C(C)CNC(=S)NNC(=O)c1ccncc1,-3,11,2,92,-1,i,
C=CCSc1nc2c(c(=O)[nH]c(=O)n2C)n1C/C=C(/C)Cl,-2,-8,6.7*,107,-1,i,MIN6 prolif-2=2
SMILES,p-CIP stab down,H9c2 protect,MIN6 prolif-1,Yeast superoxide,V-ATPase pH,HSV replic up,others
N#CCc1nn(-c2ccc(Cl)cc2)c(N)c1C#N,2,0,-2,100,-1,i,
Cc1ccc(C(C)C)cc1S(=O)(=O)NC1CC(C)(C)NC(C)(C)C1,-1,13,-1,101,7,nt,
COc1cc(Nc2nc3ccccc3n3nnnc23)cc(OC)c1OC,-5,68*,10*,97,-7,i,MIN6 prolif-2=-6
CCCCc1c(C)c(C#N)c2nc3ccccc3n2c1Cl,-17,nt,nt,nt,nt,i,
O=C(c1ccc(N2CCOCC2)c([N+](=O)[O-])c1)N1CCN(Cc2ccccc2)CC1,0,-1,5.8*,100,3,nt,MIN6 prolif-2=-2
CC(C)[C@@H](CSc1ccccc1)N1CCN(Cc2ccccc2)CCC1=O,-9,1,0,101,1,nt,
O=C(NCc1cccs1)c1cccnc1Cl,-7,7,0.0*,108,0,i,MIN6 prolif-2=1
CCN1CCCC1CNC(=O)c1csc2c1CCCC2 (configuration not stated),0,-3,6.4*,82,-4,i,MIN6 prolif-2=-4
O=C(C1CC12CCCC2)N1CCC(CO)(Cc2ccccc2Cl)CC1 (configuration not stated),-10,-8,0,104,3,i,
O=C(c1ccsc1)N1CCCC(Nc2cccc(F)c2)C1 (configuration not stated),5,2,12*,82,5,nt,MIN6 prolif-2=-2
CC1CCCCC1NC(=O)CSc1nnc(-c2ccco2)n1N (configuration not stated),nt,0,nt,nt,4,nt,
CNc1nc(Nc2ccccc2)nc(OCC(F)(F)F)n1,12,2,7.0*,92,4,i,MIN6 prolif-2=1
COc1cccc(/C=N/NC(=O)C(C)n2nc(C)c([N+](=O)[O-])c2C)c1O (configuration not stated),7,33,0,96,1,nt,
CC(C)CNC(=O)CN(C1CCCCC1)S(=O)(=O)c1ccccc1,-2,7,9.1*,99,-1,i,MIN6 prolif-2=3
CCC1ON(c2ccccc2)C2c3nc4ccccc4n3CC12 (configuration not stated),12,5,4,88,-4,i,
COc1ccc(-c2nnc(-c3ccc(Br)o3)o2)cc1OC,2,7,7.2*,116,0,i,MIN6 prolif-2=2
COc1ccc(/C=C/C(=O)NCC(=O)N/N=C/c2cc(Br)ccc2OC)cc1,-5,4,-2,109,4,i,
CC(C)[C@H](CO)N(Cc1cccc(F)c1)c1nc(Nc2cccc(Cl)c2)c2ncn(C(C)C)c2n1,10,-16,-9,97,-3,i,
